# In all, about 48,000 compounds went through this assay and about 13,000 (27%) showed an effect of 50% or more. The list shows a part of the results.
# System: Wolbachia pipientis
# Assay: Anti-Wolbachia Cell-Based Screen
# Assay type: functional
# Design: scale not given: in the data most compounds retested in dose-response had high values
# Conditions: 5 µM
row,SMILES,Percent Effect [%]
1,COc1ccc(CNC(=O)CCn2cc(C)cn2)cc1C,-6.428
2,COc1ccc(-n2ncc3c2NC(=O)CSC3C(C)C)cc1 (stereo not drawn),81.05
3,CS(=O)(=O)N1CCc2c(nnn2CC2CC2)C1COCC1CC1 (stereo not drawn),9.145
4,COc1ccccc1-n1nc(CC(C)C)nc1Cc1nnc(N)s1,123.6
5,COc1ccccc1CC(=O)N1CC[C@@]2(CCCO2)[C@@H](OC)C1,3.075
6,Cc1cc(C2CCCN2C(=O)Cn2c(C)cc(=O)c3ccccc32)on1 (stereo not drawn),-2.941
7,CS(=O)(=O)N[C@@H]1CCN(Cc2cccnc2)[C@H]1Cc1cccnc1,0.03565
8,OC1CCN(CCNc2ncc3c(n2)CCN3c2ccccc2)CC1,0.6072
9,CCN(CC)Cc1cc(C(=O)N2CCCC(O)(CO)C2)c(C)o1 (stereo not drawn),4.357
10,CC(=O)N1CCCC1C(=O)NCCOc1c(C)cccc1C (stereo not drawn),70.88
11,NC(=O)C1CCCN1Cc1cccc(NC(=O)c2ccsc2)c1 (stereo not drawn),23.54
12,c1ccc(C2(NCC3CNc4ccnn4C3)CCC2)cc1 (stereo not drawn),81.61
13,CC(C)N(C)Cc1cc(=O)n2c(n1)CN(C(=O)c1ccnnc1)CCC2,96.43
14,Cc1cc(CN2CCN(CC(O)c3ccccc3)CC2)no1 (stereo not drawn),-10.98
15,CNC(=O)CCc1cc(C2CCCCN2C)nc(C)n1 (stereo not drawn),129.2
16,Cc1cc(CNC(=O)c2ccno2)c(C)o1,94.7
17,Cc1ncc(-c2ccccn2)c(CCNC(=O)CCC2CCCO2)n1 (stereo not drawn),93.7
18,Cn1cc(CN2CCc3c(COCc4ccncc4)cncc3C2)cn1,11
19,COCCN1C[C@H]2CC[C@@H]1CN(C(=O)CCc1n[nH]c(C)c1C)C2,0.4749
20,NC(=O)N1CCCN(C2CCc3ccc(F)cc32)CC1 (stereo not drawn),-19.72
21,O=C(NCCN1CCCC1)c1cc2c(s1)CCN2c1ncccn1,97.7
22,Cc1cc(CNc2cc(Cl)ccc2Cl)no1,-3.438
23,CCS(=O)(=O)N1CCCC2(COCCN(c3cnccn3)C2)C1.O=C(O)C(F)(F)F (stereo not drawn),-1.156

row,SMILES,Percent Effect [%]
1,Cc1noc(C2CN(S(=O)(=O)C3CC3)Cc3ccnn3C2)n1 (stereo not drawn),-3.92
2,CC(=O)N1CCCc2sc(C(=O)Nc3ccc(C)nc3)nc21,-6.006
3,CNC(=O)NC(=O)C(C)N1CCC(c2c[nH]c3ccc(OC)cc23)CC1 (stereo not drawn),1.858
4,CCc1nc2c(c(NCc3cc(-c4cccnc4)no3)n1)CCNCC2,11.03
5,COc1ccc(CN(Cc2nc(C)no2)C2CCCCC2)cc1OC,113.8
6,O=C([C@H]1COC[C@H]2CN(CC3CCC3)C[C@H]21)N1CCOCC1,-17.46
7,O=C(NCc1cscn1)NC1CCN(c2ncccc2Cl)C1 (stereo not drawn),-8.414
8,Cc1cccc(S(=O)(=O)N2CCCc3c(c(=O)n(C)n3C)C2)c1,-4.559
9,O=c1[nH]c(-c2ccc(Cl)cc2)nc2c1CCNC2,-17.05
10,CCc1ccc(S(=O)(=O)Nc2cc(C(=O)O)c(F)cc2F)s1,-4.689
11,O=C(CC1CCN(c2ncnc3ccccc23)CC1)N1CCCC1,-18.62
12,CCCc1nnsc1C(=O)NCC1CCN(c2ccccn2)CC1,-9.247
13,CCc1cc(C(=O)N2CCC(C3CCN(c4ncccn4)CC3)C2)on1 (stereo not drawn),-2.788
14,CCc1n[nH]c(C2CN(C(=O)c3ccc4c(c3)COC4)CCO2)n1 (stereo not drawn),136
15,CCN(Cc1cnc(-c2ccccn2)nc1)C1CCS(=O)(=O)C1 (stereo not drawn),-5.567
16,N#Cc1ccc(CN2CCC(CN3CCOCC3)C2)cc1 (stereo not drawn),106.9
17,Cc1noc(C(C)N2CCN(c3ncnc4sccc34)CC2)n1 (stereo not drawn),-36.26
18,Cc1nn(CC(=O)N2CCCC2Cn2cccn2)c(C)c1Cl (stereo not drawn),-2.085
19,O=c1cccnn1CC1CN(c2ncc(F)cn2)Cc2nccn2C1 (stereo not drawn),114.7
20,Cc1cc(S(=O)(=O)N2CCCN3CCCC3C2)ccc1F (stereo not drawn),-4.296
21,CC(O)CN(CC(=O)NC(=O)NC1CC1)c1ccccc1 (stereo not drawn),10.44
22,CC(NC(=O)COc1ccc(Cl)cc1Cl)c1nncn1C(C)C (stereo not drawn),0.4331
23,Cc1ccc(O)c(C(=O)NCCS(=O)(=O)Cc2ccccc2)c1,0.3485

row,SMILES,Percent Effect [%]
1,Nc1nc2c(c(NCc3nccs3)n1)CCN(CC1CCCC1)CC2,99.65
2,COc1ccccc1OCc1cc(C(=O)N2CC(O)C2)n[nH]1,-12.52
3,CCN(CCn1cccn1)Cc1nc(-c2ccccc2F)oc1C,1.604
4,COc1cc(OC)cc(-c2cccc3c2OC(CN)C3)c1 (stereo not drawn),2.272
5,CC(C)c1n[nH]c(C2CN(Cc3nnc(C4CC4)o3)CCO2)n1 (stereo not drawn),-9.108
6,CC1(C)COCCN1C(=O)CCc1nc(-c2ccc(Cl)cc2)no1,-5.513
7,CN(CCC(O)c1ccccc1)Cc1ccccc1C#N (stereo not drawn),111.8
8,Cc1csc(C(=O)N2CCC(O)(CN3CCc4ccccc4C3)C2)c1 (stereo not drawn),114.3
9,COc1cc(CNc2nncs2)cc(OC)c1OC,-2.056
10,COc1ncccc1NC(=O)N1CCC(C(=O)NC(C)C)CC1,0.676
11,COC(=O)Nc1cccc(C(=O)N(C)Cc2cccc(O)c2)c1,89.16
12,Cn1nnc2c1CCN(S(C)(=O)=O)C2COCc1ccccc1 (stereo not drawn),-3.39
13,Cc1ccc(S(=O)(=O)N2CCC(O)(CN(C)C)C2)cc1 (stereo not drawn),128.7
14,N#Cc1ccccc1N1CCN(C(=O)NCCN2CCOCC2)CC1,-5.749
15,N#Cc1ccc(CCC(=O)N2CCC(CN3CCOCC3)CC2)cc1,91.48
16,Cc1ccc(C(=O)Nc2nnc(CC(C)C)s2)c(-n2cnnn2)c1C,125.4
17,CC(=O)N1CCC(Oc2ccc(C#N)cc2)CC1,-9.565
18,COCc1nc(N(C)C/C=C/c2ccccc2)c2cnn(C)c2n1,-13.22
19,CCc1c(C)nc2cc(C3CCN(Cc4ccc(F)cc4)C3)nn2c1O (stereo not drawn),99.62
20,CNC(=O)[C@@H](c1ccccc1OC)N1CCC[C@H]1C(=O)N1CCC1.Cl,-2.79
21,Cc1nc(COc2ccc(OCC(N)=O)cc2)oc1C,23.22
22,COCC(=O)N1CC[C@@H]2CN(Cc3ccccc3)S(=O)(=O)[C@@H]2CC1,-9.3
23,CCCc1nc(C)cc(N2CCNC(C(=O)NCc3cccnc3)C2)n1 (stereo not drawn),0.7849

row,SMILES,Percent Effect [%]
1,CC(C)n1[nH]c(=O)c2c1NC(=O)CSC2C1CCCCC1 (stereo not drawn),-15.8
2,CC(=O)NCCNC(=O)c1cnc2c(c1)nc(-c1ccccc1Cl)n2C,-9.781
3,O=C(NCc1ccccc1)N1CCC2(CC(=O)N(c3ccccc3)C2)C1 (stereo not drawn),115.5
4,N#CCCCS(=O)(=O)NC(=O)c1ccccc1F,-12.54
5,O=C(C(c1ccc(F)cc1)N1CCCCC1)N1CCn2cncc2C1 (stereo not drawn),7.503
6,COCc1ccc(C(=O)NS(=O)(=O)c2ccc3c(c2)CCC(=O)N3)cc1,-28.72
7,COCc1cccc(C(=O)N2CCCCC2c2nccs2)c1 (stereo not drawn),13.03
8,O=C(N1CCCC1)N1CCN(Cc2cccnc2)c2ncccc2C1.O=C(O)C(F)(F)F.O=C(O)C(F)(F)F,101.8
9,Cc1cnn(CC(=O)N2CCC3(CCC(=O)N(C4CCCC4)C3)CC2)c1,-24.67
10,O=C(NCc1cccc(N2CCCCC2=O)c1)[C@@H](O)c1ccccc1,-1.556
11,O=C(c1ccco1)N1CCCC2(CN(Cc3ccoc3)CCO2)C1 (stereo not drawn),-2.684
12,O=C(c1cc(-c2ccco2)nc2c(Cl)cccc12)N1CCS(=O)(=O)CC1,-1.812
13,Cc1cc(N2CC[C@H](O)C2)n2nc(C)c(C)c2n1,-7.079
14,CCn1ccnc1CN1CCCN(C(=O)c2cc(Cl)c[nH]2)CC1,-1.253
15,O=C(NCC1CC1)[C@@H]1CCO[C@@H]2CCN(CCc3ccccc3)C[C@H]21.O=C(O)C(F)(F)F,103.2
16,CCN1CCCC(CN2CCn3nc(CNC(=O)N(C)C)cc3C2)C1 (stereo not drawn),11.32
17,CCc1cn[nH]c1C1CCCN(C(=O)c2ncoc2C(C)C)C1 (stereo not drawn),0.179
18,CC(C)c1cc(C(=O)N2CCCC2c2nc(-c3ccccc3)no2)[nH]n1 (stereo not drawn),-1.356
19,CC(C)c1nnc(CN(C)C(c2ccc(F)cc2)c2cccnc2)o1 (stereo not drawn),1.551
20,OC(CNCCn1cccn1)COc1cccc(C(F)(F)F)c1 (stereo not drawn),6.446
21,CCN(CC)C(=O)c1nc2c(s1)CCN(C(=O)Nc1ccccc1)CC2,97.77
22,CN(C)S(=O)(=O)N1C[C@H](Oc2cccnc2)[C@H]2OCCC[C@H]21.O=C(O)C(F)(F)F,21.05
23,O=C(NCCn1ccnc1C1CCOC1)c1cccnc1 (stereo not drawn),-7.177

row,SMILES,Percent Effect [%]
1,Cc1csc(NC(=O)[C@@H]2C[C@H]3[C@H](CCN3c3ncccn3)O2)n1.O=C(O)C(F)(F)F,118
2,CC(C)N(Cc1cccnc1)C(=O)CNc1ccc(C#N)cc1,-12.71
3,OCC1(O)CCN(Cc2ccc(-c3cc[nH]n3)s2)CC1,-3.236
4,O=C(CN1CCN(c2ncnc3cccc(F)c23)CC1)N1CCCC1,6.401
5,Cc1ccc(CN2CC[C@@H]3OCCN(S(C)(=O)=O)[C@H]3CC2)s1.O=C(O)C(F)(F)F,114.1
6,Cc1ccnn1CCC(=O)N(Cc1ccsc1)CC(C)C,6.512
7,N#Cc1cccc(CN2Cc3nccn3CC(CN3CCCC3)C2)c1.O=C(O)C(F)(F)F.O=C(O)C(F)(F)F (stereo not drawn),90.25
8,CN(Cc1ccccc1)c1ncccc1CNC1CCSCC1,-9.19
9,C=C(C)COCCNC(=O)C1CCCN1C(C)=O (stereo not drawn),4.711
10,CC(C)(C)CNC[C@H]1Cn2c(-c3ccccc3)cnc2CO1,-15.45
11,NC(=O)CN1CCC(NC(=O)c2ccn(-c3cccc(F)c3)n2)CC1,-0.7272
12,Cc1nn(C)cc1CN1CCCCCC1c1ccc(Cl)cc1 (stereo not drawn),98.47
13,CCc1cc(CNC(=O)NCC(c2ccco2)N2CCCC2)[nH]n1 (stereo not drawn),-1.193
14,CN(CCc1ccccc1)Cc1nc(-c2cnccn2)no1,-27.95
15,CC[C@@H](CO)NC(=O)c1coc(COc2ccc(OC)cc2)n1,-6.129
16,Cc1ccccc1N1CCN(C(=O)c2cccnc2-n2cncn2)CC1,25.7
17,CO[C@@H]1CCN(Cc2cnn(C)c2)[C@@H]2CN(Cc3ccco3)C[C@@H]21.O=C(O)C(F)(F)F.O=C(O)C(F)(F)F,6.003
18,COCC(=O)NCC1CCN(Cc2ccsc2)CC1,155
19,CCSCCNc1nc2c(s1)c(C)nn2C,7.108
20,CC(=O)N1CCC(c2n[nH]c3nccnc23)CC1,120.8
21,O=C(O)c1cn(CC2CCCN(c3nccc4occc34)C2)nn1 (stereo not drawn),6.714

# Source: ChEMBL document CHEMBL3988442, “University of Dundee, Small-Polar-MMV Screening Library” (2021)
